CCT modulator: High-Throughput Screening for Modulators of Cytosolic Chaperonin Activity; 0.3% of 360,000 active; activity change, % (no concentration beside the values), hits read low; purified chaperonin ATPase assay, HTRF ADP detection, 30 min; in the data active means activity change below about -30%
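ATPase activity: ADP formed was measured by HTRF Transcreener (665/615 nm ratio) after 30 min at 37 deg C with 10 uM ATP. Compounds screened at one 76 uM concentration against 40 or 20 nM TRiC in Tris pH 7.4/KCl/MgCl2/DTT buffer.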
Sfp inh: qHTS Assay for Inhibitors of Bacillus subtilis Sfp phosphopantetheinyl transferase (PPTase); Biochemical Sfp PPTase activity, qHTS; 4'-phosphopantetheinyl transferase ffp (Bacillus subtilis), Q9F4F7; Potency, µM, for inactives: largest response in the series, negative = inhibition, actives largely listed as inhibitors; 3.5% of 310,000 active;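 further: the enzyme is Sfp with the accession as filed and its product quenches rhodamine fluorescence; potency means the concentration at half of the fitted maximal effect; 0% = enzyme reaction without inhibitor and -100% = no enzyme wells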
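With Hepes-Na pH 7.6 buffer containing 10 mM MgCl2, Sfp (15 nM) modified BHQ-2-YbbR (12.5 uM) using rhodamine-CoA (5 uM). Two reads 30 minutes apart at 525/598 nm yielded each well's rate.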
Mm-Cpn inhibitor: Inhibitors of TCP-1 ring complex (TRiC) of Methanococcus maripaludis (MmCpn): qHTS; Chaperonin Mm-Cpn (Methanococcus maripaludis); purified Mm-Cpn ATPase, ADP Transcreener TR-FRET; Potency, µM (top dose mostly 76.9 µM), inactives show top-dose activity, negative = inhibition, most hits filed as inhibitors; 0.031% of 330,000 active; AID 504842, 2011; further: potency means the concentration at half of the fitted maximal effect; nearly all actives have a fitted effect of over 80% in size
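Purified archaeal chaperonin (25 nM final) was preincubated with compound for 10 min at 37°C, then ATP (10 uM final) was added for 30 min at 37°C in Tris pH 7.4/KCl/MgCl2/DTT buffer. ADP was quantified by HTRF Transcreener TR-FRET.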
PLK1 PBD block: qHTS for Inhibitors of PLK1-PDB (polo-like kinase 1 - polo-box domain): Primary Screen; Serine/threonine-protein kinase PLK1 (Homo sapiens), P53350; Plk1 PBD binding of FITC phosphopeptide, fluorescence polarization; Potency, µM, for inactives: max response, negative = inhibition, actives largely listed as inhibitors; 2.8% of 360,000 active; AID 720504, 2013; further: potency means the concentration at half of the fitted maximal effect; series mostly up to about 57 µM; nearly all actives have a fitted effect of over 65% in size
Target sequence (P53350 whole entry, looked up, the tested form may be a part): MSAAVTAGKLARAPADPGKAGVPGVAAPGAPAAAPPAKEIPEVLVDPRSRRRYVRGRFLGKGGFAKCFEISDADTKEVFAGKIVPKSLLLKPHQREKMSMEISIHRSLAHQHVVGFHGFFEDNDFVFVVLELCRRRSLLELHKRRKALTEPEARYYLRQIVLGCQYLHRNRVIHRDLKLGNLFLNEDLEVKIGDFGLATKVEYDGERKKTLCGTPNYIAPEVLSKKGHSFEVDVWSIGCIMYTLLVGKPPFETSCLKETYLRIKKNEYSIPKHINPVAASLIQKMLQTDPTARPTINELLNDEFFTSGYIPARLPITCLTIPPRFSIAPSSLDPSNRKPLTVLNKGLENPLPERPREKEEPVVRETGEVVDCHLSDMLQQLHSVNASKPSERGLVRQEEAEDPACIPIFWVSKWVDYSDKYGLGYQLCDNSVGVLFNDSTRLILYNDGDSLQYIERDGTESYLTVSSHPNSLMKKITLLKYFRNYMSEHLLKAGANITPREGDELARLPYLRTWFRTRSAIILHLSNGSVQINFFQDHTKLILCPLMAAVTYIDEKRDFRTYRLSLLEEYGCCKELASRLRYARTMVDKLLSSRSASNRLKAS
G9a block: qHTS Assay for Inhibitors of Histone Lysine Methyltransferase G9a; Histone-lysine N-methyltransferase EHMT2 (Homo sapiens), Q96KQ7; G9a H3K9 monomethylation, AlphaScreen, 2 h; Potency, µM (doses to about 102 µM), inactives show at the highest dose activity, negative = inhibition, most hits filed as inhibitors; 8.8% of 350,000 active; AID 504332, 2011; further: potency means the concentration at half of the fitted maximal effect; nearly all actives have a fitted effect of over 75% in size
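Readings reflect AlphaScreen signal from monomethyl-H3K9 antibody detection. HMT at 20 nM; substrate b-H3K9 500 nM; cofactor SAM 20 uM; 2 h RT reaction; compounds tested as titrations in qHTS with 15 min preincubation.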
VDR inh: Inhibitors of the vitamin D receptor (VDR): qHTS. 0.93% of 400,000 active. VDR-SRC2-3 peptide fluorescence polarization, 2 h. Potency, µM, inactives show max response, negative = inhibition, usual class: inhibitors. Vitamin D3 receptor (Homo sapiens), P11473. AID 504847, 2011; further: potency means the concentration at half of the fitted maximal effect
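Compounds are added to VDR with labelled SRC2-3 coactivator peptide and held 2 h at room temperature. Inhibition of the VDR–peptide interaction is then read as a change in fluorescence polarization.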
Starred values were filed as active, the others as inactive; [ ] = dose if it differs, or a comment. Most compounds without a hit are left out; they make up all but 10% or so of the library. Unless noted, the call rests on the fitted dose curve; in most records, active means well fitted curve in the direction sought with a large enough effect; inconclusive means small, poorly fitted or top-dose-only effect, or another doubt; inactive means no such curve, though single readings can be large; an effect the other way counts as inactive or inconclusive. Unless noted, on the % scale 0 is the no-effect control and ±100 the full control effect.

What do the screens show for `COc1cccc(C(=O)NC(=S)Nc2ccc3oc(=O)ccc3c2)c1`?
CCT modulator: -1; Sfp inh: -27%; Mm-Cpn inhibitor: 0%; PLK1 PBD block: -7%; G9a block: 40µM*; VDR inh: 2%

What do the screens show for `COC(=O)c1cc2oc(C)cc2n1CC(=O)Nc1cc(Cl)ccc1OC`?
G9a block: -4%[59 µM]; VDR inh: 8%

What do the screens show for `Cn1c(Cc2cccs2)n[nH]c1=S`?
CCT modulator: -1; Sfp inh: 10%; Mm-Cpn inhibitor: -1%; PLK1 PBD block: 27µM*; G9a block: inconclusive; VDR inh: -25%

What do the screens show for `CC1CCCC(C)N1C(=S)NCc1ccco1` (stereo not given)?
CCT modulator: 0; Sfp inh: 35µM*; Mm-Cpn inhibitor: 0%; PLK1 PBD block: inconclusive; G9a block: inconclusive; VDR inh: -9%

What do the screens show for `CCCn1c(SCC(=O)Nc2ccccc2C(=O)OC)nc2c1c(=O)n(C)c(=O)n2C`?
CCT modulator: 0; Sfp inh: 23%; Mm-Cpn inhibitor: -15%; PLK1 PBD block: -9%; G9a block: inconclusive; VDR inh: -11%

Results for CC1(C)CC(=O)C(c2c[nH]c3ccccc23)C(=O)C1 ?
CCT modulator: 1; Sfp inh: 79µM*; Mm-Cpn inhibitor: -2%; PLK1 PBD block: inconclusive; VDR inh: 10%

What do the screens show for `NC(=O)CSc1nnc(-c2cccs2)n1Cc1ccco1`?
CCT modulator: 3; Sfp inh: -18%; Mm-Cpn inhibitor: 2%; PLK1 PBD block: -2%; G9a block: -8%[12.7 µM]; VDR inh: -13%

Results for O=C(Nc1cccnc1)C12CC3CC(CC(C3)C1)C2 ?
CCT modulator: 1; Sfp inh: 17%; Mm-Cpn inhibitor: -3%; PLK1 PBD block: -14%; G9a block: -3%; VDR inh: -10%

What do the screens show for `COc1ccc(NS(=O)(=O)c2ccc(C)cc2)c([N+](=O)[O-])c1`?
CCT modulator: -4; Sfp inh: 11%; Mm-Cpn inhibitor: 0%; PLK1 PBD block: 27µM*; G9a block: inconclusive; VDR inh: inconclusive

Results for O=C(NNC(=S)Nc1ccccc1)c1cc(Br)ccc1Cl ?
CCT modulator: -3; Sfp inh: 14%; Mm-Cpn inhibitor: -5%; PLK1 PBD block: inconclusive; G9a block: 40µM*; VDR inh: -6%

Results for CCCCC(CCC(=O)O)(C(=O)OCC)c1csc(Nc2ccccc2)n1 (stereo not given) ?
CCT modulator: 0; Sfp inh: 14%; Mm-Cpn inhibitor: -2%; PLK1 PBD block: inconclusive; G9a block: -5%; VDR inh: -16%

Results for Cc1cc(C)n2nc(C(=O)NNC(=O)c3ccccc3)nc2n1 ?
CCT modulator: 0; Sfp inh: 79µM*; Mm-Cpn inhibitor: 1%; PLK1 PBD block: 0%; G9a block: 14µM*; VDR inh: 1%

What do the screens show for `O=C(Nc1nc(N2C(=O)c3ccccc3C2=O)n(-c2ccccc2)n1)c1ccccc1`?
CCT modulator: 0; Sfp inh: 0.89µM*; Mm-Cpn inhibitor: 0%; PLK1 PBD block: -9%; G9a block: -12%; VDR inh: -2%

What do the screens show for `C[C@@H]1CC=C[C@H]2[C@H]1C(=O)N(Cc1ccccc1)[C@H]2c1ccc2ccccc2c1Br`?
CCT modulator: 0; Sfp inh: -13%; Mm-Cpn inhibitor: -10%; PLK1 PBD block: 24µM*; G9a block: 3%[12.7 µM]; VDR inh: -30%

Results for COC(=O)COc1cc(C)cc2oc(=O)c(CC(=O)OC)c(C)c12 ?
CCT modulator: 1; Sfp inh: 1%; Mm-Cpn inhibitor: -7%; PLK1 PBD block: -3%; G9a block: 9%[59 µM]; VDR inh: -6%

Results for Clc1cccc(-c2ccc(C=Nc3ccc(N4CCOCC4)cc3)o2)c1Cl ?
CCT modulator: 2; Sfp inh: inconclusive; Mm-Cpn inhibitor: -3%; PLK1 PBD block: -7%; G9a block: 14µM*; VDR inh: inconclusive

Results for CCOc1ccccc1N(C)C(=O)NCc1noc2ccccc12 ?
G9a block: 8%[59 µM]; VDR inh: -6%

What do the screens show for `CCOC(=O)c1noc2ncnc(NCc3ccccc3OC)c12`?
G9a block: 3%[59 µM]; VDR inh: 17%

How did CCOC(=O)c1cc(S(=O)(=O)Nc2cc(C)c(Cl)cc2OC)[nH]n1 do in these assays?
G9a block: 14µM*; VDR inh: 16%

Results for COc1ccc(OC)c(CNc2ncc(-c3ccc(Cl)cc3)n2C)c1 ?
G9a block: 4µM*; VDR inh: -12%

What do the screens show for `O=c1c(-c2cccs2)nc2cnc(N3CCNCC3)nc2n1Cc1cccs1`?
Sfp inh: 18µM*; G9a block: 12%[0.501 µM]; VDR inh: 104%

How did COc1ccc(-n2ncc(C(=O)NCc3ccccc3)c2C2CCN(C(=O)OC(C)(C)C)CC2)cc1 do in these assays?
G9a block: -25%[59 µM]; VDR inh: -4%

How did CN(C)c1ccc(C(=O)OCC(=O)Nc2ccc(S(N)(=O)=O)cc2)cc1 do in these assays?
CCT modulator: -2; Sfp inh: 11%; Mm-Cpn inhibitor: -4%; PLK1 PBD block: -18%; G9a block: inconclusive; VDR inh: 17%

How did c1ccc2c(-n3ccnc3)nc(-c3ccoc3)nc2c1 do in these assays?
Sfp inh: -8%; VDR inh: 32µM*

What do the screens show for `CS(=O)(=O)c1ccc2sc(NC(=O)c3cc4ccccc4o3)nc2c1`?
CCT modulator: -1; Sfp inh: -22%; Mm-Cpn inhibitor: -5%; PLK1 PBD block: -9%; G9a block: 40µM*; VDR inh: 6%

Results for COc1ccc(S(=O)(=O)N2CCC(C(=O)N[C@H](C(=O)N3CCCC3)C(C)C)CC2)cc1 ?
CCT modulator: 0; Sfp inh: 10%; Mm-Cpn inhibitor: -1%; PLK1 PBD block: 27µM*; G9a block: 10%; VDR inh: -14%

Screening results (PubChem BioAssay)
